Screen size: about 310,000 compounds; about 14,000 (4.5%) showed an effect of 50% or more. Effects have a minus sign here. The sample holds strong results, similar compounds and a random draw of the others, so the mix is not that of the screen.
These compounds were tested against human ether-à-go-go-related gene (hERG) potassium channel (human, UniProt Q12809) (assay: primary screen, population patch clamp on CHO cells stably expressing hERG; higher = less effect of the substance).
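Note: peak tail current of the secondary pulse compared with the same well before compound.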

Chain of human ether-à-go-go-related gene (hERG) potassium channel (Q12809 whole entry, looked up): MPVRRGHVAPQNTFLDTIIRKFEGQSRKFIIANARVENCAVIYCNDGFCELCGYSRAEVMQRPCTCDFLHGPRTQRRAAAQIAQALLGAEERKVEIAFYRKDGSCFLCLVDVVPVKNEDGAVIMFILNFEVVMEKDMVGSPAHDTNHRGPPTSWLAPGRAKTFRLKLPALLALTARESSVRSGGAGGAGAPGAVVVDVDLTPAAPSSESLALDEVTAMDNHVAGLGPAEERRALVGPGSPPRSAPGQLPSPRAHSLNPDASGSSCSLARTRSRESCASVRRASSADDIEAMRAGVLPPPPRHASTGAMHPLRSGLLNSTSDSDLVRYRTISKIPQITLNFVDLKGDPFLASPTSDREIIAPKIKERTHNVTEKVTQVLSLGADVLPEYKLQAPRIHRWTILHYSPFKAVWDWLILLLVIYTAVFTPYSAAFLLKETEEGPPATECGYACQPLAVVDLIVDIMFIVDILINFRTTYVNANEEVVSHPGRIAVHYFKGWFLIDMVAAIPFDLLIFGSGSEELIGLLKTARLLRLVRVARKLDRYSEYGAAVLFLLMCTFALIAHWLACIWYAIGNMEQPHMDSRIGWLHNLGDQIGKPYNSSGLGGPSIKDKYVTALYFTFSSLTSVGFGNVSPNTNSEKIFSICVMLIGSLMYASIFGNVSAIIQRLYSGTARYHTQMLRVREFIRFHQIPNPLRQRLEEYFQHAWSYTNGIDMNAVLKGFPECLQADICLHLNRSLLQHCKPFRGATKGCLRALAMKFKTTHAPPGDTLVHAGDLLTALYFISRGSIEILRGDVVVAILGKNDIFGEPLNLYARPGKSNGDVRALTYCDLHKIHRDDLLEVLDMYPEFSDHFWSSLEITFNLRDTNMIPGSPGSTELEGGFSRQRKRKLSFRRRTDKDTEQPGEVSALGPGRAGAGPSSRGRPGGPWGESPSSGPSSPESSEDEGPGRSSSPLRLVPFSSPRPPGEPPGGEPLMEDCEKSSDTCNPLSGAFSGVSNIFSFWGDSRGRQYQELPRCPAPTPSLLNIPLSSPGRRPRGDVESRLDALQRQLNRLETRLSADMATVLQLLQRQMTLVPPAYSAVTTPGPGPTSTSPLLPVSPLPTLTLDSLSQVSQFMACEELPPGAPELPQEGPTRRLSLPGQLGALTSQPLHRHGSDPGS

Compound | hERG current change (%, negative = inhibition) at 10uM
N#Cc1ccc(Cn2cc(C=O)c3ccccc32)cc1 | -80.8%
COc1ccccc1N1CCN(C(=O)CNC(=O)c2cn(-c3ccccc3OC)c(=O)c3ccccc23)CC1 | -15.6%
CC(=O)Nc1cc(C(=O)NCc2ccco2)ccc1Sc1ccc(Cl)cc1 | -35.6%
CC1(C)c2ccccc2N2CC(=O)NC21/C=C/c1ccco1 (stereo not shown) | 2.9%
CCOc1cc(C(=O)OC(C)C(=O)Nc2ccc(S(N)(=O)=O)cc2)ccc1OCC(=O)N1CCOCC1 (stereo not shown) | -5.65%
COc1ccc2nc(SCC(N)=O)[nH]c2c1 | -2.83%
CSc1ccc(/C=C/C(=O)N2CCCN(C)CC2)cc1.Cl | -26.6%
CS(=O)(=O)N(Cc1ccccc1)c1ccc(C(=O)Nc2ccccc2Sc2ccccc2)cc1 | 1.8%
O=C(Nc1ccccc1N1CCN(C(=O)c2ccc(Cl)cc2)CC1)c1ccc2c(c1)OCO2 | -46.8%
Cc1nc(N)nc(SCc2ccc([N+](=O)[O-])cc2)c1N | -74.6%
O=C(NCCCN1CCc2ccccc2C1)Nc1ccc(Cl)cc1 | -65.5%
CCCNC(=S)NC1CC2CCCC(C1)N2CC(C)C.Cl (stereo not shown) | 13.1%
Clc1cccc(OCCCN2CCCC2)c1Cl | -55.5%
Br.CCc1ccc(C2=CSC3=NCCN23)cc1 | -14.7%
CC1=C(C(=O)N2CCCCCC2)C2(CCC(C)CC2)OC1=O (stereo not shown) | 2.11%
O=C(/C=C/c1ccc(OCc2c(F)cccc2Cl)cc1)N1CCOCC1 | -30.1%
Cn1c(SCC(=O)N2CCN(c3ccccc3)CC2)nnc1-c1ccncc1 | -19.5%
CCC(C(=O)Nc1ccc(C(C)C)cc1)c1ccccc1 (stereo not shown) | 11.8%
Cc1ccc(N2C(=O)C3C4CC(=O)C(c5ccccc54)C3C2=O)cc1C (stereo not shown) | -12.3%
CC(=O)c1ccc(OCCNS(=O)(=O)c2ccc(-n3cnnn3)cc2)cc1 | -55.3%
Cc1ccc(Cn2c(=N)c(C(=O)NCc3ccco3)cc3c(=O)n4ccccc4nc32)cc1 | -79.8%
NC(=O)c1cc([N+](=O)[O-])c(Cl)cc1NCc1cccnc1 | -8.53%
COc1ccc(CNc2nc3ccccc3n2CCN2CCCCC2)c(OC)c1 | -84.4%

Compound | hERG current change (%, negative = inhibition) at 10uM
O=C(CNC(=O)c1ccccc1)Oc1cccc(Cl)c1 | 17.8%
O=C(CCC(=O)N1CCOc2ccccc21)NCCc1ccccc1 | -6%
CC(C)=CCN1CCN(Cc2ccc(C#CC(C)(C)O)s2)CC1CCO (stereo not shown) | -1.88%
CCCOc1ccc(OCCCCNC(C)CC)cc1.O=C(O)C(=O)O (stereo not shown) | -18.9%
O=C(O)c1ccc2c(c1)S(=O)(=O)c1cc(Cl)ccc1C2=O | 19.5%
O=C(c1ccccc1)N1CCN(c2ccc([N+](=O)[O-])c(NCc3ccco3)c2)CC1 | -47.2%
CCOc1ccc(Br)cc1C(=O)N/N=C/c1ccccn1 | -40.8%
O=C(Nc1cccc(C(=O)O)c1)/C(=C\c1ccc2c(c1)OCO2)NC(=O)c1ccc(Br)cc1 | 17.9%
CCOc1ccc(Nc2nc(N)c([N+](=O)[O-])c(N3CCN(C)CC3)n2)cc1 | -48.3%
Cc1ccc(-c2nnc(N3CCCCCC3)c3ccccc23)cc1 | 1%
NC(=O)c1cc(S(=O)(=O)NCc2ccc(F)cc2)cs1 | 3.37%
Cc1ccc(S(=O)(=O)N(C)CCCC(=O)Nc2ccncc2)cc1 | -63%
C=CCNc1nc(N2CCOCC2)c(C#N)c2c1CN(C)CC2 | -14.1%
Cc1cc(C)cc(NC(=O)COC(=O)CN=C2NS(=O)(=O)c3ccccc32)c1 | 15.6%
Cc1ccc(-c2nnc(N3CCN(CCO)CC3)c3ccccc23)cc1 | -58.4%
O=C(c1cc2ccccc2o1)N1CCN(c2cccc(Cl)c2)CC1 | -16.3%
O=S(=O)(CCc1nc2ccccc2o1)c1ccc2ccccc2c1 | 7.8%
CC(CCc1ccccc1)NC(=O)CN1CCc2ccccc2C1 (stereo not shown) | -22.4%
COc1cc(CN2CCN(c3cccc(C)c3C)CC2)cc(Br)c1O | -12.6%
O=C(CSc1nnc(CN2CCOCC2)n1-c1ccccc1)Nc1ccc(Cl)cc1 | -32.5%
O=C(NC(NC1CCS(=O)(=O)C1)C(=O)c1cccs1)c1ccccc1 (stereo not shown) | -1.01%
O=c1[nH]cc([N+](=O)[O-])cc1Br | 2.05%
CC(C)c1ccc(C(=O)CC2(O)C(=O)N(CN3CCOCC3)c3ccccc32)cc1 (stereo not shown) | 10.4%

Compound | hERG current change (%, negative = inhibition) at 10uM
CCOc1ccc(CN2CCNC(=O)C2CC(=O)NCc2cc(C)n(C)n2)cc1 (stereo not shown) | -1.95%
COC(=O)N/N=C/c1cn(CCCOc2ccccc2)c2ccccc12 | -4.14%
COc1cc(NC(=O)c2csc(-c3ccncc3)n2)cc(C(=O)Nc2cccc(C(F)(F)F)c2)c1 | -48.7%
CCC(=NCCCn1ccnc1)c1c(O)n(Cc2ccccc2)c(=O)[nH]c1=O | -68%
Cc1cccc(N2CCN(C(=O)CCNC(=O)Cn3ccc4ccccc4c3=O)CC2)c1C | -55.5%
COc1ccc(C(=O)C2CCCN(Cc3ccc(C#CCCO)cc3)C2)c(OC)c1 (stereo not shown) | -51.2%
Cc1cccc(NC2=C(NC(=O)c3ccccc3)C(=O)c3ccccc3C2=O)c1 | -19.4%
O=[N+]([O-])c1cccc(CN2CCCCCC2)c1 | 5.75%
CC(C)OC(=O)c1sc2nc(-c3ccccc3)ccc2c1N | 16.7%
COc1ccc(C)cc1NC(=O)C(Sc1nncn1C)c1ccccc1 (stereo not shown) | -3.91%
Cl.Nc1ccc2c(c1)OCCOCCOCCOCCOCCO2 | -33.5%
CC(=O)Nc1cc(C(=O)N2CCc3ccccc3C2)ccc1Sc1ccc(Cl)cc1 | -45%
CCN1C(=O)/C(=C/C=C2\N(CC)c3cc(S(=O)(=O)N(C)C)ccc3N2c2ccccc2)SC1=S | 0.17%
CN(C)CCCN(C(=O)COc1ccc(Cl)cc1)c1nc2cc3c(cc2s1)OCCO3.Cl | -55%
Fc1ccc(Cn2nnnc2C(c2ccc(Cl)cc2)N2CC=C(c3ccc(F)cc3)CC2)cc1 (stereo not shown) | 10.1%
CCOc1ccc2nc(N(CCN(CC)CC)C(=O)c3ccc([N+](=O)[O-])cc3)sc2c1.Cl | -65.7%
CCCCN1C(=O)C(O)=C(C(C)=O)C1c1ccccc1 (stereo not shown) | 11%
CCc1cc(=O)oc2cc(OCC(=O)N3C[C@H]4C[C@@H](C3)c3cccc(=O)n3C4)ccc12 | 8.87%
COc1cccc(N2CCN(C(=O)c3ccc(CS(=O)c4ccccc4Cl)o3)CC2)c1 (stereo not shown) | -30.8%
O=C(CN1C(=O)COc2ccccc21)NCCCN1CCN(c2ccccc2F)CC1 | -10.7%
CCN(CC(=O)Nc1cccc(F)c1)Cc1nc2ccccc2c(=O)[nH]1 | -31.7%
CS(=O)(=O)O.O=C(O)c1ccc2c(c1)c1c3n2CCNC3CCC1 (stereo not shown) | 20.7%
C=CCN1C(=O)NC(c2ccc(OC)cc2)(C(F)(F)F)S/C1=C(\C#N)c1nnc(N2CCOCC2)n1-c1ccccc1 (stereo not shown) | -62.4%

Compound | hERG current change (%, negative = inhibition) at 10uM
O=C(NCCC1=CCCCC1)C1CCC(=O)N(Cc2ccc(Cl)cc2)C1 (stereo not shown) | -2.34%
COc1ccc(OC)c(-c2nc(C(=O)NC3CCN(Cc4ccccc4)CC3)cc3c2[nH]c2ccccc23)c1 | -43.5%
COc1cc(S(=O)(=O)NCc2cccnc2)ccc1F | -5.7%
O=C(NC1CCS(=O)(=O)C1)/C(=C\c1ccc(F)cc1)NC(=O)c1ccccc1 (stereo not shown) | -34.7%
CC(C)(C)c1nnc(NC(=O)NS(=O)(=O)c2ccccc2)s1 | 19.7%
COc1ccc(NS(=O)(=O)c2cc(C)ccc2OC)cc1OC | 10.5%
CCOc1ccc(N(CC(=O)NC2CCCC2)C(=O)CCC(=O)Nc2nc(C)cs2)cc1 | -28.8%
O=C(CCNC(=O)c1ccccc1Cl)Nc1cccc(S(=O)(=O)N2CCOCC2)c1 | 0.307%
COc1ccc2nc(NC(=O)CCc3ccc(OC)c(OC)c3)sc2c1 | 26.2%
CCOc1cc(/C=N/NC(=O)NN(C)c2ncc(C(F)(F)F)cc2Cl)ccc1O | -54.3%
COc1ccc(NC(=S)N(CCN(C)C)C(C)c2ccco2)cc1Cl (stereo not shown) | -36.3%
O=C(CCN1C(=O)/C(=C/c2ccc(F)cc2)SC1=S)NC1C=CS(=O)(=O)C1 (stereo not shown) | -15.2%
COc1cccc(CC(=O)OC(C)C(=O)Nc2ccc(Cl)cn2)c1 (stereo not shown) | -23.9%
CS(=O)(=O)N(CC(=O)Nc1ccccc1C(=O)NCc1ccco1)c1ccc2c(c1)OCCO2 | -5.03%
O=C(Nc1cccnc1)c1ccc(Cl)c(S(=O)(=O)N2CCCCCC2)c1 | -31.6%
CCOC(=O)N1CCN(C(=O)C2CCN(S(=O)(=O)c3ccc(Cl)cc3)CC2)CC1 | -48.7%
Cc1cc(Cl)c(OCCCSc2nc(C)cc(=O)[nH]2)c(Br)c1 | -10.3%
Cc1ccccc1OCc1ccc(C(=O)N2CCOCC2)o1 | 6.86%
O=C(c1ccc(COc2ccc3c(c2)CCC3)o1)N1CCN(c2ccccc2)CC1 | 15.5%
OCc1cc(C(O)CNCCCCCCOCCCCc2ccccc2)ccc1O (stereo not shown) | -57.9%
Cc1ccc(-c2ccc(=O)n(CC(=O)NCCCN3CCCCC3C)n2)cc1 (stereo not shown) | -10.3%
O=S(=O)(Nc1cccc(F)c1)c1cccc2nsnc12 | 3.21%
